Screening results: PubChem BioAssay, National Center for Advancing Translational Sciences (NCATS)
An excerpt weighted towards active compounds, which were near 12% of everything screened.
Marburg entry inh = blocks Marburg virus binding to or entry into cells. Marburg virus pseudotyped entry inhibition, cell reporter. Potency, µM (series often up to 37.8 µM), without a hit: at the highest dose activity change, negative = inhibition, most hits filed as inhibitors. hit rate 1.8% among 300,000; calls by dose curve; tested in HEK293 cells; also: potency is read from the fitted curve at half-maximal effect; % is scaled to controls: 0 for no effect and ±100 for the full control effect
Lassa entry inh = blocks Lassa virus binding to or entry into cells | Lassa virus pseudotype entry inhibition, cell reporter | Potency, µM (highest dose often 37.9 µM), without a hit: at the top dose activity change, negative = inhibition, actives largely listed as inhibitors | hit rate 1.2% among 300,000 | AID 540256; calls by dose curve; tested in HEK293 cells; also: potency is read from the fitted curve at half-maximal effect; % is scaled to controls: 0 for no effect and ±100 for the full control effect; nearly all actives have a fitted effect of over 50% in size
Shiga toxin inh = Shiga toxin inhibition; hit rate 9.2% among 290,000; inhibition, % at 38.7 µM; Vero cells, Shiga toxin protein synthesis inhibition reporter; in the data active = inhibition mostly above about 28%, no sharp cut-off; inactive = mostly below about 43%; also: 0% is about no effect
CHX counter = counter-screen for Shiga toxin inhibitors: cycloheximide protein synthesis inhibition; AID 2314; hit rate 12% among 300,000; cell reporter, cycloheximide protein synthesis inhibition counterscreen; max response, %; in the data active = max response mostly above about 13%, no sharp cut-off; inactive = mostly below about 14%; also: read at 38.3 µM for the half of the compounds with a filed dose; 0% is about no effect
* = called active by the depositor; ? = inconclusive; · = no result shown; [ ] = remark or other dose.

SMILES	Marburg entry inh	Lassa entry inh	Shiga toxin inh	CHX counter
CCOC(=O)c1sc(N)c(C(=O)Nc2ccccc2OC)c1C	?	2.51µM*	-23.9	8.3
CC(Nc1nc(-c2cccc(Br)c2)cs1)c1nc2cc(Cl)c(N3CCCCC3)cc2n1CCOCCO (stereo not given)	·	·	25.0	7.2
CCCCN=C1NN=C(c2cccc([N+](=O)[O-])c2)CS1	-26.1%[46.1 µM]	3.1%[46.1 µM]	83.6*	24.3*
COc1cnn(-c2ccc(C)cc2)c(=O)c1Cl	?	?	79.1*	51.7*
CC1=NNC(=O)C1CC(=O)N/N=C/c1sccc1C (stereo not given)	4.8%[46.1 µM]	6.8%	1.4	12.0
CCc1ccc(NC(=O)CCC(=O)c2ccccc2)cc1	·	·	-4.8	-0.5
Cc1cccc2sc(NC(=O)c3ccc(Cl)s3)nc12	·	·	-1.8	16.3
Cc1nc(C(F)(F)F)ccc1C(=O)Nc1ccc2ccccc2n1	-3.2%[46.1 µM]	3.5%[46.1 µM]	48.9*	21.2*
COc1ccc(N(CC(=O)NC2CCCCC2)C(=O)c2ccc(C)s2)c(OC)c1	-23.8%[46.1 µM]	?	-22.2	-3.7
CC(=O)Nc1cc(C(=O)OCC(=O)c2ccc(C)cc2)ccc1C	?	-2.2%	127.6*	85.8*
COc1ccc(/C=C/c2nc3ccccc3n2Cc2ccc(OC)c(OC)c2)cc1	?	?	57.1*	70.4*
O=C1C(Cl)=C(Nc2ccc3cn[nH]c3c2)C(=O)c2ccccc21	?	3.55µM*	-12.0	-13.1
COCCN1Cc2c(sc(C)c2C)N(C(=O)c2ccccc2)C1	?	-4.4%	71.7*	26.4*
Cc1ccc(C)c(C(=O)CSc2nc3ccccc3c(=O)[nH]2)c1	-23.2%[46.1 µM]	-12.7%	-1.3	-2.2
O=S(=O)(NCC1CCCO1)c1ccc(S(=O)(=O)N(Cc2ccc(F)cc2)Cc2ccco2)cc1 (stereo not given)	5.2%	?	12.0	4.7
O=C1CCC/C(=N\NC(=O)c2ccc(CSc3cccc4cccnc34)cc2)C1	·	·	2.8	-1.0
CN(C(=O)COC(=O)CSc1cc(Cl)ccc1Cl)c1c(N)n(Cc2ccccc2)c(=O)[nH]c1=O	0.1%	4.7%	·	·
CCN(CC)CCNC(=O)c1ccc2c(=O)n3nc(Nc4ccccc4)sc3nc2c1	·	14.7%[46.1 µM]	·	·
O=C(Nc1cccc(S(=O)(=O)NCc2ccco2)c1)c1cc(-c2ccccc2)nc2ccccc12	?	?	22.9	36.3*
CC(C)c1ccc(-n2c(O)c(/C=N/NC(=O)c3ccncc3)c(=O)[nH]c2=O)cc1	2.9%	-17.8%	-3.8	-3.0
COc1ccc(NCc2cc3cc4c(cc3n(CC(=O)Nc3ccc(C)cc3)c2=O)OCO4)cc1	·	-25.9%[46.1 µM]	·	·
C=C1CCN(C(C(=O)O)C(C)C)S(=O)(=O)c2ccccc21 (stereo not given)	·	·	-1.1	-7.2
CC1CCCC(C)N1/N=C/C=C/c1ccccc1[N+](=O)[O-] (stereo not given)	1.9%[46.1 µM]	1.2%	69.2*	38.4*
COc1ccc(CCNC(=O)C(=O)NCc2cccs2)cc1OC	·	·	-7.6	-2.7
COC(=O)c1ccc(NC(=O)c2ccc3nc(C)sc3c2)cc1	?	9.2%	·	77.0*
SMILES	Marburg entry inh	Lassa entry inh	Shiga toxin inh	CHX counter
O=C(CCC(=O)N1CCN(c2ccccc2F)CC1)c1ccc(F)cc1	22.2%[46.1 µM]	-26.7%	22.3	15.4*
C=CCN1C(=O)c2ccc(C(=O)N(CC)CC(=O)Nc3ccc(OC)cc3)cc2C1=O	9.0%[46.1 µM]	5.4%	·	·
COc1ccccc1C(=O)N/N=C(\C)CC(=O)Nc1ccccn1	?	1.1%[46.1 µM]	68.5*	26.1*
c1ccc(CCNCc2ccco2)nc1	1.9%	2.6%	·	·
Cc1cc(N2CCC(C)CC2)nc(-c2ccccc2O)n1	·	·	-9.4	7.6
NS(=O)(=O)c1ccc(N=Nc2c(O)[nH]c(=S)[nH]c2=O)cc1	·	·	4.7	-0.8
NC(=O)C1=CN(C2OC(COP(=O)(O)OP(=O)(O)OC[C@H]3O[C@@H](n4cnc5c(N)ncnc54)[C@H](OP(=O)(O)O)[C@H]3O)C(O)C2O)C=CC1 (stereo not given in full)	-6.0%	·	·	·
Cc1cc([N+](=O)[O-])nn1CC(=O)N/N=C/c1ccc(O)cc1O	·	·	17.2	3.4
O=C(NC(=S)Nc1cccc(O)c1)C1CCCCC1	22.4%	3.6%	·	·
Cc1ccc(NC(=O)[C@H](NC(=O)[C@@H]2Cc3ccccc3CN2)c2ccccc2)cc1C	·	·	19.7	17.4*
CC(=O)N1c2ccccc2C(=O)OC1c1cccnc1 (stereo not given)	10.2%	0.5%	-4.6	-1.1
COc1cccc(N2CCN(c3ccc4nnc(CCC(=O)O)n4n3)CC2)c1	-6.9%[46.1 µM]	15.7%[46.1 µM]	·	·
Cc1c(C(=O)Nc2c(F)cccc2F)sc2ncn(Cc3ccccc3F)c(=O)c12	·	-9.7%[46.1 µM]	·	·
CC(=O)c1c(C)nc(-c2ccc(Cl)cc2)nc1N=CN(C)C	-14.6%	-4.9%	70.3*	45.7*
Cc1cccc(N2CCN(C(=O)c3ccc4c(c3)N(Cc3ccccc3F)C(=O)c3ccccc3S4=O)CC2C)c1 (stereo not given)	12.6µM*	?	·	·
